Only a selection was taken, and hits are over-represented in it overall.
mIDH1 inhibitor: qHTS for Inhibitors of mutant isocitrate dehydrogenase 1 (IDH1): qHTS | Isocitrate dehydrogenase [NADP] cytoplasmic (Homo sapiens), O75874 | IDH1-R132H enzyme, NADPH consumption, diaphorase/resazurin fluorescence | Potency, µM (highest dose often 76.6 µM), without a hit: top-dose activity change, negative = inhibition, usual class: inhibitors | 390,000 compounds, 0.093% hits | AID 602179, 2012; also: potency is read from the fitted curve at half-maximal effect; % is scaled to controls: 0 for no effect and ±100 for the full control effect; nearly all actives have a fitted effect of over 65% in size
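IDH1-R132H (0.5 ug/mL dispensed) in pH 7.5 Tris buffer was preincubated 30 min with compound, then given a substrate mix of 0.016 mM NADPH and 2 mM alpha-KG for 80 min at room temperature; remaining NADPH was read by diaphorase/resazurin fluorescence.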
LDHA block: qHTS assay for inhibitors of human lactate dehydrogenase | L-lactate dehydrogenase A chain (Homo sapiens), P00338 | purified LDHA, NADH/diaphorase-resazurin fluorescence; active compounds read low | activity change, % (values are at about 110 or 230 µM) | 480,000 compounds, 0.15% hits; in the data active = activity change below about -30%;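 also: plate controls were DMSO wells for no effect and wells without enzyme for full effect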
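Human LDH5 (2 nM) was incubated with 0.06 mM NADH and 0.2 mM pyruvate for 5 min at room temperature in Tris pH 7.4. Remaining NADH was coupled through diaphorase/resazurin, and resorufin fluorescence was read at 0 and 20 min.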
Mito fusion act: qHTS Assay for Small Molecule Inhibitors of Mitochondrial Division or Activators of Mitochondrial Fusion | 320,000 compounds, 0.23% hits | Potency, µM (top dose mostly 46.1 µM), inactives show at the highest dose growth rescue (activation), actives largely listed as activators | AID 485298, 2010 | S. cerevisiae fusion-defective mutant growth rescue, CellTiterGlo 48 h; also: potency is read from the fitted curve at half-maximal effect; % of control where 0% means no effect; nearly all actives have a fitted effect of over 45% in size
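Read-out: ATP-based luminescence (CellTiterGlo, 10 min ambient) reporting growth of fusion-defective ts yeast after 48 hours at 37C on glycerol/ethanol YPEG medium in the presence of compound.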
ClpP mod: qHTS Assay for Activators of ClpP | ATP-dependent Clp protease proteolytic subunit (Bacillus subtilis (strain 168)), P80244 | purified B. subtilis ClpP, FRET peptide cleavage, 20 min | Potency, µM (titrated, usually from 57.5 µM), without a hit: at the top dose activity change, negative = active | 340,000 compounds, 1.9% hits; active = well fitted falling curve with a large enough effect; also: potency is read from the fitted curve at half-maximal effect; the source files actives as falling curves though it sought activators and does not explain the sign; nearly all actives have a fitted effect of over 65% in size
Target sequence (P80244 whole entry, looked up): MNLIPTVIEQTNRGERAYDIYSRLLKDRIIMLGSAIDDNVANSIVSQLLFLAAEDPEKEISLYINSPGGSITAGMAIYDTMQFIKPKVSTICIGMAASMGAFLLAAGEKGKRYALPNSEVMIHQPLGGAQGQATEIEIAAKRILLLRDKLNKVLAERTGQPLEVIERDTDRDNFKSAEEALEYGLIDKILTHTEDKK
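Buffer: 100 mM Tris/HCl pH8, 100 mM KCl, 0.05% low protease BSA, 2.5% glycerol, 0.01% Tween-20. ClpP 10 microg/mL final; 20 min RT; delta FRET normalized to ADEP and DMSO controls.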
RGS4 inhibitor: Inhibitors of Regulator of G Protein Signaling (RGS) 4: qHTS; Transcreener GDP fluorescence polarization, RGS4-accelerated GTP hydrolysis; Potency, µM (series often up to 114 µM), for inactives: at the top dose activity change, negative = inhibition, hits mostly inhibitors; AID 504845, 2011; 390,000 compounds, 0.039% hits; Regulator of G-protein signaling 4 (Homo sapiens), P49798; also: potency is read from the fitted curve at half-maximal effect; % is scaled to controls: 0 for no effect and ±100 for the full control effect; nearly all actives have a fitted effect of over 75% in size
Target sequence (P49798 whole entry, looked up): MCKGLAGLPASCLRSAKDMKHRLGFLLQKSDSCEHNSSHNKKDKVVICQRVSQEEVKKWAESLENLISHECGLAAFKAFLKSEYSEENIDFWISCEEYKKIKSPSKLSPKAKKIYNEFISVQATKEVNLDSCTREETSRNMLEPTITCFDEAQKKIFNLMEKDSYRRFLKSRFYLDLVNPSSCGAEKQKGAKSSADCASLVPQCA
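MLSMR compounds (23 nl, pin-transferred) preincubated 10 min at room temperature with a 500nM (2x) first reagent, then RGS4 at 900nM (2x) plus Transcreener GDP mix added; fluorescence polarization (620/688 nm) read before and after 90 min at 30 °C.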
ASM inhibitor: Inhibitors of Secretory Acid Sphingomyelinase (S-ASM): qHTS; Sphingomyelin phosphodiesterase (Homo sapiens), P17405; placental ASM, HMU-PC fluorogenic substrate, 60 min; Potency, µM (series often up to 57.5 µM), for inactives: at the top dose activity change, negative = inhibition, usual class: inhibitors; 340,000 compounds, 0.006% hits; AID 504937, 2011; also: potency is read from the fitted curve at half-maximal effect
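Fluorogenic HMU-PC substrate (9 uM final) is turned over by placental ASM in 60 min at 37 C after a 10 min compound preincubation. Reaction ended by alkaline stop (pH 10), with fluorescence read at 386/447 nm.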
Starred values were filed as active, the others as inactive. Unless noted, calls follow the shape of the dose curve; as a rule, active = well fitted curve in the direction sought with a large enough effect; inconclusive = small, poorly fitted or top-dose-only effect, or another doubt; inactive = no such curve, though single readings can be large; an effect the other way counts as inactive or inconclusive.

For O=C(c1cc(-c2cccs2)nc2ccccc12)N1CCN(C(=O)C2CC2)CC1 the results were LDHA block -19.7.
For CCOc1ccc(-n2nc(CO)c(C(=O)NCc3cccc(OC)c3)n2)cc1 the results were mIDH1 inhibitor -15.4%, LDHA block -8.0, ClpP mod inconclusive and RGS4 inhibitor -2.4%.
CC1CCN(C(=O)Cn2nnnc2-c2ccc(Cl)cc2)CC1 was read as LDHA block 1.8.
Screening COc1cc(-c2nnc(SCC3(c4ccc(Br)cc4)OCCO3)o2)cc(OC)c1OC returned mIDH1 inhibitor 9.4%, LDHA block -3.4, Mito fusion act 4.4%, ClpP mod 28.2µM*, RGS4 inhibitor 1.1% and ASM inhibitor -2.0%.
`CC[N+]1(CC)CC2=Cc3c(ccc4ccccc34)CC2C1` (stereo not given) gave mIDH1 inhibitor 1.8%, LDHA block -0.2, Mito fusion act -3.8%, ClpP mod 25.1µM*, RGS4 inhibitor 1.1% and ASM inhibitor -1.3%.
For COc1ccc(-c2cc(C(F)(F)F)nc(SCCC(=O)N3CCOCC3)n2)cc1 the results were mIDH1 inhibitor 1.0%, LDHA block -7.8, Mito fusion act 0.5%, ClpP mod 25.1µM*, RGS4 inhibitor -6.7% and ASM inhibitor -0.3%.
`O=C(Oc1ccccc1C(=O)Nc1ccccc1)c1ccccc1Br` gave mIDH1 inhibitor 7.0%, LDHA block 5.7, Mito fusion act 15.8µM*, ClpP mod -2.1%, RGS4 inhibitor 1.0% and ASM inhibitor -13.4%.
COc1cc(C(=O)Oc2ccc3c(=O)c(-c4ccccc4)coc3c2)cc(OC)c1OC was read as LDHA block -31.9*.
`CSCC(=O)Nc1cc(C)on1` gave mIDH1 inhibitor -2.6%, LDHA block -1.1, Mito fusion act -3.1%, RGS4 inhibitor 12.2% and ASM inhibitor -2.2%.
For COc1ccccc1-c1sc2ccccc2c1-c1ccc(O)cc1 the results were mIDH1 inhibitor -11.7%, LDHA block -3.6, ClpP mod 20µM*, RGS4 inhibitor 17.3% and ASM inhibitor -9.5%.
Screening Cc1oc2c(CN3CCOCC3)c(O)ccc2c(=O)c1-c1ccc(Br)cc1 returned mIDH1 inhibitor 2.2%, LDHA block -8.8, Mito fusion act 7.0%, ClpP mod 14.1µM*, RGS4 inhibitor -4.3% and ASM inhibitor 18.2%.
Screening CN1/C(=C\C=O)C(C)(C)c2ccccc21 returned mIDH1 inhibitor 12.9%, LDHA block -3.7, Mito fusion act 2.9%, RGS4 inhibitor -0.4% and ASM inhibitor 10.9%.

Source: PubChem BioAssay (National Center for Advancing Translational Sciences (NCATS))
